Test results reported in PubChem BioAssay (NCI).
The panel holds about 79,000 compounds, 15% with a hit somewhere; the sample as a whole holds those more often. Cut-off read from the data, not from the text of the source: active = growth inhibition above about 70%; inactive = the rest.

What was measured:
[1] = NCI Yeast Anticancer Drug Screen. Data for the rad50 strain (AID 155);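 note: 0% = growth of vehicle-only cultures of the same strain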; details: S. cerevisiae rad50 strain growth inhibition; at 50.0 µM; hits give high values
Procedure, shortened: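 Growth of the mutant yeast was measured after compound exposure and referenced to vehicle-treated cultures.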

[2] = NCI Yeast Anticancer Drug Screen. Data for the mec2-1 strain (AID 157); details: S. cerevisiae mec2-1 strain, at 50.0 µM, hits give high values
Procedure, shortened: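 Strain: mec2-1 (DNA repair/cell cycle alteration). Compound exposure, then growth measured; inhibition expressed relative to vehicle.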

[3] = NCI Yeast Anticancer Drug Screen. Data for the sgs1 mgt1 strain (AID 161);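 note: 0% = growth of cultures given vehicle only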; details: S. cerevisiae sgs1 mgt1 strain, at 50.0 µM, hits give high values
Procedure, shortened: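 Mutant yeast exposed to compound; growth scored against vehicle-only wells.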

[4] = NCI Yeast Anticancer Drug Screen. Data for the cln2 rad14 strain (AID 165);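 note: 0% = growth equal to vehicle treated cultures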; details: S. cerevisiae cln2 rad14 strain, at 50.0 µM, hits give high values
Procedure, shortened: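 Compounds are applied to the cln2 rad14 yeast strain, and growth is then compared with that of vehicle-treated cultures to give inhibition.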

[5] = NCI Yeast Anticancer Drug Screen. Data for the bub3 strain (AID 167); details: S. cerevisiae bub3 mutant strain, at 50.0 µM, hits give high values
Procedure, shortened: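 Whole-cell yeast assay. The mutant strain was incubated with compounds, and growth inhibition was determined by comparison with vehicle-treated cells.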

[6] = NCI Yeast Anticancer Drug Screen. Data for the mlh1 rad18 strain (AID 175); details: S. cerevisiae mlh1 rad18 strain growth inhibition; at 50.0 µM; hits give high values
Procedure, shortened: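 Read-out is yeast growth inhibition, calculated against vehicle-only controls. The compound was applied to a strain engineered with DNA damage repair alterations.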

Measured: growth inhibition

COc1ccc(/C=N/Nc2c([N+](=O)[O-])cc(C)cc2[N+](=O)[O-])cc1
inactive: [1] 35.1% | [2] 13.2% | [3] 16.3% | [4] 13% | [5] 11.8% | [6] 7.8%

CC(C)C1OCCOCCO1
inactive: [1] 9.45% | [2] -12.1% | [3] -18.5% | [4] -21.5% | [5] -9.4% | [6] 9.45%

O=C(CC(C(=O)c1cccs1)c1cccs1)c1ccsc1 (stereo not drawn)
inactive: [1] -4.2% | [2] -24.1% | [3] 10.6% | [4] 11.1% | [5] 2.9% | [6] -4.1%

CN1C2CCC1CC(OC(c1ccccc1)c1ccccc1)C2 (stereo not drawn)
inactive: [1] 11.1% | [2] 4.05% | [3] -15.4% | [4] 0.25% | [5] 2.7% | [6] 5.1%

O=c1[nH]nc(SCc2ccccc2)c2nncn12
inactive: [1] 2.45% | [2] 3.1% | [3] 6.35% | [4] 23.4% | [5] 6.55% | [6] 20.1%

COc1ccc(-n2cc[n+](C)c2/C=N\O)cc1
inactive: [1] -3.1% | [2] 0.95% | [3] 3.2% | [4] -43.3% | [5] -31.8% | [6] -13.6%

CC#CCN(C(C)C)C(C)C
inactive: [1] 15.4% | [2] 8.3% | [3] -11.4% | [4] -34.5% | [5] -21.5% | [6] -27.1%

COc1ccc(OC)c(N2C(=O)C(=O)C(C(C)=O)C2=O)c1 (stereo not drawn)
inactive: [1] 27.7% | [2] -1.95% | [3] 7.15% | [4] 25.1% | [5] 7.65% | [6] 16.5%

CC(CO)N1CCCCCC1 (stereo not drawn)
inactive: [1] -20.4% | [2] -15.7% | [3] 5.9% | [4] -17.7% | [5] 10.7% | [6] -9%

COC(=O)C1[C@@H](C(=O)OC)C12C=Cc1ccccc1C=C2 (stereo partly drawn)
inactive: [1] -33.2% | [2] -47% | [3] -50.2% | [4] 1.05% | [5] -28.6% | [6] -25.4%

O=C(O)/C(Cc1ccc([N+](=O)[O-])cc1)=N\O
inactive: [1] -4.2% | [2] 6.85% | [3] -25.4% | [4] -16.6% | [5] 17.4% | [6] -2.8%

Cc1ccc(N=Nc2ccc(C)cc2NC(=S)Nc2ccccc2)cc1
inactive: [1] -11.2% | [2] -0.95% | [3] -12.3% | [4] -20.9% | [5] 7.7% | [6] -8.75%

CNC(=O)Oc1ccc2c(c1)[C@]1(C)CCN(C)[C@@H]1N2C
inactive: [1] -9.7% | [2] -29.8% | [3] -32.7% | [4] -5.55% | [5] -35.7% | [6] -37.2%

CCOC(=O)c1[nH]cnc1N
inactive: [1] -17.1% | [2] 11.1% | [3] -2.55% | [4] -46.1% | [5] 1.15% | [6] -3.65%

CC1(C)COC(C23C4C5C2C2C3C4C52I)=N1 (stereo not drawn)
inactive: [1] 25.9% | [2] 12.4% | [3] 11.2% | [4] 18.2% | [5] 26.6% | [6] 16.6%

CC(C)CN(CC(=O)NC(=O)c1ccccc1)CC(C)C
inactive: [1] -2.1% | [2] -10.1% | [3] -12.2% | [4] -37.9% | [5] -4% | [6] -3.8%

OCC(O)COc1cccc2cccnc12 (stereo not drawn)
inactive: [1] 4.75% | [2] -15% | [3] 0.4% | [4] -26.1% | [5] 11.2% | [6] 8.3%

CC(=O)Nc1ccc(S(=O)(=O)Nc2ccc([N+](=O)[O-])cc2)cc1
inactive: [1] -37.4% | [2] -40% | [3] -22.8% | [4] -8.65% | [5] -31.9% | [6] -36%

Cn1c(=O)c2[nH]c(CCCCCc3nc4c([nH]3)c(=O)n(C)c(=O)n4C)nc2n(C)c1=O
inactive: [1] -9% | [2] 7.15% | [3] -27.3% | [4] -18.5% | [5] -16.4% | [6] -16.1%

COC1/C=C\OC2(C)Oc3c(C)c(O)c4c(O)c(c5sc(N)nc5c4c3C2=O)NC(=O)/C(C)=C\C=C\C(C)C(O)C(C)C(O)C(C)C(OC(C)=O)C1C (stereo not drawn)
inactive: [1] -2.25% | [2] 16.6% | [3] 4.75% | [4] 14.8% | [5] 22.1% | [6] 10.8%

O=S(=O)(OCC(F)(F)F)c1ccccc1
inactive: [1] 16.4% | [2] 8.25% | [3] 14.7% | [4] -2.8% | [5] -8.8% | [6] -10.4%

CCOC(=O)NN(C(=O)OCC)C(C(=O)C1=CCCCC1)N(NC(=O)OCC)C(=O)OCC
inactive: [1] -9.95% | [2] -1.15% | [3] 4.5% | [4] 0.2% | [5] 0.3% | [6] -2.85%

c1ccc(COc2ccc(OCc3ccccc3)cc2)cc1
inactive: [1] -1.5% | [2] 3.8% | [3] 13.1% | [4] -31.6% | [5] -10.2% | [6] 3%

CN1c2ccccc2Sc2cc(/C=C3/SC(=S)NC3=O)ccc21
inactive: [1] 1.95% | [2] 4.6% | [3] 3.55% | [4] -19.8% | [5] 38.8% | [6] 0.15%

Cc1cc(N=Nc2ccc(S(=O)(=O)O)c3ccccc23)ccc1O
inactive: [1] -33.6% | [2] 9.75% | [3] -5.1% | [4] -66.1% | [5] 12.9% | [6] -5.6%

CCCCCCCCCCCCCCCCCCCCCCC
inactive: [1] -30.4% | [2] -15.1% | [3] -21.9% | [4] 4.8% | [5] -17.2% | [6] -18.4%

NS(=O)(=O)c1ccc(NC(=O)CCl)cc1
inactive: [1] 6.5% | [2] -6.8% | [3] -1.9% | [4] 11.7% | [5] 3.3% | [6] -15.9%

COC(=O)/C=C/c1ccc(OP(=O)(O)O)c(OC)c1
inactive: [1] -22.1% | [2] -8.9% | [3] -30.6% | [4] -20.6% | [5] -56.7% | [6] -15.4%

CC(=O)NC1=NC(=O)/C(=C/c2ccc(/C=C3/C(=O)N=C(NC(C)=O)N3C)cc2)N1C
inactive: [1] -20.6% | [2] 11% | [3] 14.4% | [4] 35.6% | [5] -9.05% | [6] -27.2%

C=C(c1ccc(OC)cc1)c1cc(C(C)(C)C)c(O)c(C(C)(C)C)c1
inactive: [1] -4.45% | [2] -1.75% | [3] -17.9% | [4] 51.8% | [5] -4.65% | [6] 0.35%

CCOC(=O)C(O)(NC(C)=O)C(F)(F)F (stereo not drawn)
inactive: [1] 27.9% | [2] -3.9% | [3] -0.8% | [4] 17.4% | [5] 0.2% | [6] -47.4%

O=C(O)c1ccccc1C(NC(=O)N1C(=O)C=CC1=O)NC(=O)N1C(=O)C=CC1=O
inactive: [1] 29.2% | [2] -5.1% | [3] -2.85% | [4] 16.4% | [5] 4.8% | [6] 12.8%

O=C(O)c1ccc2c(c1)S(=O)(=O)NC2=O
inactive: [1] 1.15% | [2] 10.2% | [3] 13% | [4] -26.1% | [5] 12.1% | [6] -8%

CCOC(=O)C1=C(C)N(NC(N)=O)C(C)(O)C12CCOC2=O (stereo not drawn)
inactive: [1] 32% | [2] 0% | [3] -10.8% | [4] 13.1% | [5] 3.2% | [6] 39%

COc1ccccc1CC(=O)C(O)(C(F)(F)F)C(F)(F)F
inactive: [1] -37.5% | [2] -36.3% | [3] -18.9% | [4] -28.6% | [5] -5.9% | [6] -26.9%

O=C(NCCCCCCCCCCNC(=O)C12CC3CC(CC(C3)C1)C2)C12CC3CC(CC(C3)C1)C2
inactive: [1] -1.5% | [2] -5.15% | [3] 2.3% | [4] 14.7% | [5] -2.1% | [6] -14.5%

CC1NCCC(CC(=O)O)C1CC(=O)O (stereo not drawn)
inactive: [1] -7.55% | [2] -26% | [3] 1.75% | [4] -41.1% | [5] -26.8% | [6] -10.3%

COC(=O)[C@H](Cc1ccccc1)NP(=O)(OCCC#N)OCC1OC(n2cc(C)c(=O)[nH]c2=O)CC1N=[N+]=[N-] (stereo partly drawn)
inactive: [1] 0.95% | [2] -13.1% | [3] -19.3% | [4] -20% | [5] -19.9% | [6] -35.8%
